# Measurements from PubChem BioAssay (NCATS).
# Inconclusive results are not listed. Where a call stands in place of a potency, no number is given. A structure can be active in one record and inactive in another. Activity calls are given as the source filed them. Unless noted, the call rests on the fitted dose curve; in most records, active means well fitted curve in the direction sought with a large enough effect; inconclusive means small, poorly fitted or top-dose-only effect, or another doubt; inactive means no such curve, though single readings can be large; an effect the other way counts as inactive or inconclusive.
# How the values were obtained:
# [1] = biological target: Guanine nucleotide-binding protein G(i) subunit alpha-1 (Homo sapiens) (UniProt P63096); assay: qHTS Assay for Inhibitors of RGS12 GoLoco Motif Activity (Green Fluorophore) (AID 879);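 further: negative values mean loss of peptide binding seen as reduced polarization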
# Sequence of Guanine nucleotide-binding protein G(i) subunit alpha-1 (Homo sapiens) (P63096 whole entry, looked up): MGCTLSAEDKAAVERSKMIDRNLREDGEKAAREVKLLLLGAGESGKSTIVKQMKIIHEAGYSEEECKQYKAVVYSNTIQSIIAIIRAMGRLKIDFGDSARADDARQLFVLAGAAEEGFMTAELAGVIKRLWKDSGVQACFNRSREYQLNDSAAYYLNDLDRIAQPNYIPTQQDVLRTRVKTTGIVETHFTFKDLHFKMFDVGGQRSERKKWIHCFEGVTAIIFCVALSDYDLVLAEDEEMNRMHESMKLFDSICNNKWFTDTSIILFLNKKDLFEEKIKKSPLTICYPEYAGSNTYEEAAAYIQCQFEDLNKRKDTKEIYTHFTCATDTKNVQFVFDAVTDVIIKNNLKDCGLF
# Procedure, shortened: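 Fluorescence polarization assay: 50 nM Gαi1 with 10 nM FITC-labeled RGS12 GoLoco peptide in 10 mM Tris pH 7.5, 150 mM NaCl, 0.1 mM GDP, 0.05% NP40, 10 min at room temperature with compound.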
# [2] = biological target: Cytochrome P450 3A4 (Homo sapiens) (UniProt P08684); assay: qHTS Assay for Inhibitors and Substrates of Cytochrome P450 3A4 (AID 884); further: nearly all actives have a fitted effect of over 50% in size; further: potency means the concentration at half of the fitted maximal effect; on activity change, negative = inhibition: series mostly up to about 57 µM
# Sequence of Cytochrome P450 3A4 (Homo sapiens) (P08684 whole entry, looked up): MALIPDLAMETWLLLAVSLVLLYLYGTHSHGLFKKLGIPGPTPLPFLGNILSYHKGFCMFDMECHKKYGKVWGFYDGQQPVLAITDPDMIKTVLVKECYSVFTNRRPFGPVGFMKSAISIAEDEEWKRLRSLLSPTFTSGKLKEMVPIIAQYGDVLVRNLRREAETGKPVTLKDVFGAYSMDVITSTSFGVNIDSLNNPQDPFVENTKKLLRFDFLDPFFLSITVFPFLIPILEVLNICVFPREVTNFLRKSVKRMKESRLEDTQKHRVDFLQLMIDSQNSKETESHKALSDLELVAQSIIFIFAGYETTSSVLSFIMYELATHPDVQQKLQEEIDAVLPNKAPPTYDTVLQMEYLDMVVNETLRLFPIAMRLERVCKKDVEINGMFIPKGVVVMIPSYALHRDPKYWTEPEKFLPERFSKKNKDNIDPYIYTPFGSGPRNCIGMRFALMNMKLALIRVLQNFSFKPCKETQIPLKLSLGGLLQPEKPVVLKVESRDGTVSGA
# Procedure, shortened: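 20 nM human CYP3A4 with 25 uM Luciferin-PPXE (at KM) in 200 mM KPO4, preincubated 10 min with compound; NADPH regeneration started a 60 min RT reaction. Luciferin detected by luminescence, normalized to 57 uM ketoconazole as full inhibition.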
# [3] = Confirmation and Secondary Assay for Modulators of Hemoglobin Beta Chain Splicing at IVS2 654 locus (AID 910);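 further: per-well total GFP intensity by laser scanning cytometry after 2-day treatment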
# Procedure, shortened: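 HeLa cells stably carrying EGFP interrupted by mutant beta-globin IVS2-654 intron (CMV-driven) were treated with compound for 2 days at 37C; corrected splicing was scored as total peak GFP intensity per well (488 nm excitation, 500-520 nm emission).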
# [4] = biological target: Cytochrome P450 2C9 (Homo sapiens) (UniProt P11712); assay: qHTS Assay for Inhibitors and Substrates of Cytochrome P450 2C9 (AID 883); further: nearly all actives have a fitted effect of over 60% in size; further: potency means the concentration at half of the fitted maximal effect
# Sequence of Cytochrome P450 2C9 (Homo sapiens) (P11712 whole entry, looked up): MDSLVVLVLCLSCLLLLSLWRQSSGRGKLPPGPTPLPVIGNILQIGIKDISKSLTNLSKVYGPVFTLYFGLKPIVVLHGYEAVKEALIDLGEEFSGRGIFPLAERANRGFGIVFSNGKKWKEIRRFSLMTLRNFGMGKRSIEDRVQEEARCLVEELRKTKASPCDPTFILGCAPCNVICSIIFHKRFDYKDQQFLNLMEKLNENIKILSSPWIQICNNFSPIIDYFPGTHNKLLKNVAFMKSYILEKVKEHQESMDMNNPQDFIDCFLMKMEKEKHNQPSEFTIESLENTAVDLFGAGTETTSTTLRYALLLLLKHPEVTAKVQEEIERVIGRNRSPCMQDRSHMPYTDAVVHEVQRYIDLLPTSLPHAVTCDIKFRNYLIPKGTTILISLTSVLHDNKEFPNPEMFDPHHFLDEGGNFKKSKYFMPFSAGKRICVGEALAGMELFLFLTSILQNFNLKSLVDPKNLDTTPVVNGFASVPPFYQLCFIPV
# Procedure, shortened: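 CYP2C9 deoxyluciferin hydroxylation, 37C, 60 min with NADPH regeneration; 10nM enzyme, 100uM Luciferin-H (KM). Glo detection reagent stopped reaction; luminescence normalized to sulphaphenazole (57uM) full inhibition.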
# [5] = biological target: Cytochrome P450 2C19 (Homo sapiens) (UniProt P33261); assay: qHTS Assay for Inhibitors and Substrates of Cytochrome P450 2C19 (AID 899); further: nearly all actives have a fitted effect of over 60% in size
# Sequence of Cytochrome P450 2C19 (Homo sapiens) (P33261 whole entry, looked up): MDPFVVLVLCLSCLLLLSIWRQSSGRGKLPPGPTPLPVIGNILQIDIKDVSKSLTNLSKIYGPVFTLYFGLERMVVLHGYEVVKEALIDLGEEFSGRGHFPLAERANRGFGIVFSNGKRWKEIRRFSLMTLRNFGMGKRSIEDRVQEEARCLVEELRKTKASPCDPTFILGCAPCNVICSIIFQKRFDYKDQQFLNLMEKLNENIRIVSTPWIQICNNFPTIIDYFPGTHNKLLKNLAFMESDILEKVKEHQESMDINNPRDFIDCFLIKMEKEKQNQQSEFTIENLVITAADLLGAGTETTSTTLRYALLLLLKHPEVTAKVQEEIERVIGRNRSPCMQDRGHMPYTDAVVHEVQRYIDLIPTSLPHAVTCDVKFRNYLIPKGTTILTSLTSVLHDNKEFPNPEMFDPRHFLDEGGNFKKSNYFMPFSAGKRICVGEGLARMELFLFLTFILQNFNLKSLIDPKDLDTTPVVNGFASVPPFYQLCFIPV
# Procedure, shortened: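 In 50mM KPO4, the reaction held 5nM enzyme and KM-level (10uM) Luciferin-H EGE; it ran 60 min at 37C after NADPH regeneration and a 10 min compound preincubation. Luminescence values were scaled to 57uM ketoconazole as complete inhibition.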
# [6] = biological target: Cytochrome P450 3A4 (Homo sapiens) (UniProt P08684); assay: qHTS Assay for Activators of Cytochrome P450 3A4 (AID 885); further: nearly all actives have a fitted effect of over 65% in size
# Procedure, shortened: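 20nM CYP3A4 + 25uM Luciferin-PPXE (=KM), 200mM KPO4; cpd 10 min RT; NADPH regen, 60 min RT; stop w/ detection buffer, 20 min; luminescence. Normalized to 57 uM ketoconazole.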
# [7] = biological target: Cytochrome P450 2D6 (Homo sapiens) (UniProt P10635); assay: qHTS Assay for Inhibitors and Substrates of Cytochrome P450 2D6 (AID 891); further: nearly all actives have a fitted effect of over 60% in size; further: potency means the concentration at half of the fitted maximal effect;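 on activity change, negative = inhibition: luciferin methyl ether substrate demethylated by CYP2D6 with NADPH regeneration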
# Sequence of Cytochrome P450 2D6 (Homo sapiens) (P10635 whole entry, looked up): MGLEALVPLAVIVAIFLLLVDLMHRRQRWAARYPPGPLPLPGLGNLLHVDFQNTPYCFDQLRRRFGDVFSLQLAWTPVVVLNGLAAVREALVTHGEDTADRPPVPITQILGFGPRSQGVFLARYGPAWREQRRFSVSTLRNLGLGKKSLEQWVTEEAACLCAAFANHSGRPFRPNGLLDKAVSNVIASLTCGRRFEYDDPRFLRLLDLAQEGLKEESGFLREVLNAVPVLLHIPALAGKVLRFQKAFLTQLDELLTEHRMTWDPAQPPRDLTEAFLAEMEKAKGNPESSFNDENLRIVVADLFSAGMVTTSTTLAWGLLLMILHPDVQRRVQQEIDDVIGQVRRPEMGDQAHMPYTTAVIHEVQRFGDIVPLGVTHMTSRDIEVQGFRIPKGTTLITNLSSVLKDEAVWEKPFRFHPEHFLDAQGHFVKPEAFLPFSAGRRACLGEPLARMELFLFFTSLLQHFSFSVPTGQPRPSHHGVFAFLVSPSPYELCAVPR
# Procedure, shortened: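 Human CYP2D6 (5 nM) with 30 uM Luciferin-ME EGE (at Km) in 100 mM KPO4, compound preincubated 10 min, then NADPH regeneration system for 60 min at room temperature. Luciferin read by luminescence; normalized to 1.43 uM quinidine.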
# [8] = qHTS Assay for Identification of Small Molecule Antagonists for NFkB Signaling Pathway (AID 895; active means well fitted inhibition curve with a large enough effect in the signal ratio, with a control signal flat, not every such curve was filed as active; the % refers to the signal ratio)
# Procedure, shortened: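 NFkB-bla ME-180 cervical carcinoma cells with beta-lactamase reporter under NFkB response element; compounds added, then TNF alpha at 10 pM final (EC50), 5 h at 37 C. LiveBLAzer substrate 2 h, room temperature; emission 460/530 nm at 405 nm excitation.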
# [9] = qHTS Assay for Identification of Small Molecule Agonists for Hypoxia Response Element Signaling Pathway (AID 914; active means well fitted activation curve with a large enough effect in the signal ratio, with a control signal flat, not every such curve was filed as active; the % refers to the signal ratio); conditions: ME-180 (cervical carcinoma) HRE-bla reporter, beta-lactamase ratio, CoCl2, 17 h; hits give high values
# Procedure, shortened: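 HRE-bla ME-180 cells, overnight plating in Opti-MEM with 0.5% dialyzed FBS; cpd titration + EC50 CoCl2, 17 h, 37 degrees Celsius; CCF4 2.5 h RT; 460/530 nm ratio; AC50.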
smiles,measurement,setting,value
CCN(CC)CCNC(=O)c1cc(Cl)c(N)cc1OC,outcome,[1],inactive
same,Potency,[2],inactive
same,outcome,[3],inactive
Nc1ccc(S(=O)(=O)NC(=O)c2ccccc2)cc1,Potency,[2],inactive
same,outcome,[3],inactive
OC[C@H]1O[C@@H](O[C@@H]2[C@@H](CO)O[C@](O)(CO)[C@H]2O)[C@H](O)[C@@H](O)[C@H]1O,Potency,[2],inactive
O=c1cc(CO)occ1O,Potency,[4],inactive
same,Potency,[2],inactive
same,Potency,[5],inactive
Cc1ccc(C(C)C)cc2c(C)ccc1-2,Potency,[2],inactive
same,outcome,[3],inactive
Cc1c(Cl)cccc1Nc1ccccc1C(=O)O,Potency,[4],3.16 µM (active)
same,Potency,[2],inactive
same,outcome,[3],inactive
OCCN1CCN(CCCN2c3ccccc3Sc3ccc(Cl)cc32)CC1,outcome,[1],inactive
same,outcome,[3],inactive
CCCCCCCCCCCCCCCCCCOCC(O)CO (stereo unspecified),Potency,[2],inactive
same,outcome,[3],inactive
CC(=O)OCC(=O)[C@@]1(O)CC[C@H]2[C@@H]3CCC4=CC(=O)CC[C@]4(C)[C@H]3C(=O)C[C@@]21C,outcome,[1],inactive
same,Potency,[2],inactive
CN(C)CCCN1c2ccccc2Sc2ccc(Cl)cc21,outcome,[1],inactive
same,outcome,[3],inactive
NCC(=O)CCC(=O)O,Potency,[2],inactive
same,outcome,[3],inactive
NS(=O)(=O)c1cc2c(cc1Cl)NC(CSCc1ccccc1)=NS2(=O)=O,Potency,[2],25.1 µM (active)
same,outcome,[6],inactive
same,outcome,[3],inactive
CN(C)CCN(Cc1ccccc1)c1ccccn1,Potency,[2],inactive
same,outcome,[3],inactive
Nc1cc(=O)[nH]c(N)n1,outcome,[1],inactive
same,Potency,[4],inactive
same,Potency,[7],inactive
same,Potency,[5],inactive
COc1ccc(Cl)cc1C(=O)NCCc1ccc(S(=O)(=O)NC(=O)NC2CCCCC2)cc1,outcome,[1],inactive
same,outcome,[3],inactive
C#CCN(C)Cc1ccccc1,outcome,[1],inactive
same,Potency,[2],inactive
OCC(O)CN1CCN(c2ccccc2)CC1 (stereo unspecified),Potency,[2],inactive
same,outcome,[3],inactive
CC1=C(CC(=O)O)c2cc(F)ccc2/C1=C\c1ccc(S(C)(=O)=O)cc1,outcome,[1],inactive
same,outcome,[6],inactive
same,Potency,[5],inactive
Cc1cccc(Nc2cc(Cl)nc(SCC(=O)O)n2)c1C,"activity change, negative = inhibition",[4],-10.9% [at 11.4 µM] (inactive)
same,Potency,[7],3.16 µM (active)
same,"activity change, negative = inhibition",[7],13.3% [at 11.4 µM] (inactive)
same,"activity, negative = inhibition",[5],16.3% [at 11.4 µM] (inactive)
same,outcome,[3],inactive
CCN(CC)CCOC(=O)C1(C2CCCCC2)CCCCC1,outcome,[1],inactive
same,outcome,[6],inactive
same,outcome,[3],inactive
O=C1NS(=O)(=O)c2ccccc21,Potency,[2],inactive
same,outcome,[3],inactive
c1ccc(CN(CC2=NCCN2)c2ccccc2)cc1,Potency,[2],inactive
same,Potency,[7],2.51 µM (active)
same,outcome,[3],inactive
N=c1c[n+](N2CCOCC2)[n-]o1,outcome,[1],inactive
same,Potency,[8],inactive
CCCCN(CCCC)CCCOC(=O)c1ccc(N)cc1,Potency,[7],0.0063 µM (active)
CCCCN1CCCC[C@H]1C(=O)Nc1c(C)cccc1C,Potency,[7],0.501 µM (active)
Cc1ncc([N+](=O)[O-])n1CC(O)CCl (stereo unspecified),activation,[9],4.13% (inactive)
CCC(=O)c1ccc(O)cc1,activation,[9],5.29% (inactive)
